From PubChem BioAssay (NCI) come the findings set out here.

SMILES strings stand for the structures. About 79,000 compounds went through this panel and 15% of them were active in at least one assay; those are over-represented in the sample as a whole. Unmarked numbers belong to inactive results. Active and inactive are the calls of the source. No stated cut-off is given here; in the data, active means growth inhibition above about 70%; inactive means the rest.

A short description of assay [1]: NCI Yeast Anticancer Drug Screen. Data for the rad50 strain (AID 155).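 Further: 0% = growth of vehicle-only cultures of the same strain.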 As to conditions: S. cerevisiae rad50 strain growth inhibition, stronger effect = higher value. In a few lines: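 Inhibition values express reduced yeast growth in compound-treated cultures relative to vehicle-treated controls.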
The nature of assay [2]: NCI Yeast Anticancer Drug Screen. Data for the mec2-1 strain (AID 157). The following applies: S. cerevisiae mec2-1 strain, stronger effect = higher value. In a few lines:
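Test agents were screened against the mec2-1 yeast strain, with defined DNA repair or cell cycle alteration. Growth was scored as inhibition against vehicle-only controls.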

The nature of assay [3]: NCI Yeast Anticancer Drug Screen. Data for the sgs1 mgt1 strain (AID 161).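 Further: 0% = growth of cultures given vehicle only.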 The following applies: S. cerevisiae sgs1 mgt1 strain, stronger effect = higher value. The procedure, abridged:
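Read-out: growth inhibition vs vehicle controls. Cells: mutant yeast strain deficient in DNA damage repair.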

Assay [4] in a line: NCI Yeast Anticancer Drug Screen. Data for the cln2 rad14 strain (AID 165).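 Further: 0% = growth equal to vehicle treated cultures.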 The following applies: S. cerevisiae cln2 rad14 strain, stronger effect = higher value. The procedure, abridged:
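Growth of compound-exposed yeast (cln2 rad14 genotype) measured and expressed as inhibition relative to vehicle.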

A short description of assay [5]: NCI Yeast Anticancer Drug Screen. Data for the bub3 strain (AID 167). As to conditions: S. cerevisiae bub3 mutant strain, stronger effect = higher value. In a few lines:
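Steps: expose the mutant yeast strain to compound; grow alongside vehicle-treated cultures; measure growth; express inhibition against the vehicle cultures.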

The nature of assay [6]: NCI Yeast Anticancer Drug Screen. Data for the mlh1 rad18 strain (AID 175). As to conditions: S. cerevisiae mlh1 rad18 strain growth inhibition, stronger effect = higher value. In a few lines:
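In this whole-cell yeast screen, a strain with altered DNA damage repair is challenged with compound, and its growth is measured against matched vehicle-treated controls.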

Where [7] appears, read: at 5.0 µM (retest, dose inferred, filed as 0.5).
Setting [8] is: at 50.0 µM (retest, dose inferred, filed as 5.0).

For the molecule `c1ccc([Si](C[CH2][Sn]([c]2ccccc2)([c]2ccccc2)[c]2ccccc2)(c2ccccc2)c2ccc([Si](C[CH2][Sn]([c]3ccccc3)([c]3ccccc3)[c]3ccccc3)(c3ccccc3)c3ccccc3)cc2)cc1`, the growth inhibition was 99% (active) in assay [1] (setting [7]); 98% (active) in assay [1] (setting [8]); 77.3% (active) in assay [1] (at 50.0 µM); 99% (active) in assay [2] (setting [7]); 99% (active) in assay [2] (setting [8]); 89.5% (active) in assay [2] (at 50.0 µM). The growth inhibition in assay [3] (setting [7]) was 100% (active); in assay [3] (setting [8]), 98% (active); in assay [3] (at 50.0 µM), 71.9% (active); in assay [4] (setting [7]) it was 99% (active); in assay [4] (setting [8]), 98% (active); in assay [4] (at 50.0 µM), 83.8% (active). The growth inhibition was 99% (active) in assay [5] (setting [7]); 98% (active) in assay [5] (setting [8]); 97.6% (active) in assay [5] (at 50.0 µM); 99% (active) in assay [6] (setting [7]); 98% (active) in assay [6] (setting [8]); 73.1% (active) in assay [6] (at 50.0 µM).

`OCCCNc1nc2c(Cl)cc(Cl)cc2c2ccccc12`: the growth inhibition in assay [1] (setting [7]) was 16%; in assay [1] (setting [8]), 49%; in assay [1] (at 50.0 µM), 50%; in assay [2] (setting [7]) it was 6%; in assay [2] (setting [8]), 28%; in assay [2] (at 50.0 µM), 15.4%. The growth inhibition was 8% in assay [3] (setting [7]); 30% in assay [3] (setting [8]); 72.7% (active) in assay [3] (at 50.0 µM); -6% in assay [4] (setting [7]); -16% in assay [4] (setting [8]); 19.4% in assay [4] (at 50.0 µM). Further, the growth inhibition in assay [5] (setting [7]) is -6%; in assay [5] (setting [8]) it was -5%; in assay [5] (at 50.0 µM), 76.2% (active); in assay [6] (setting [7]), 4%; in assay [6] (setting [8]), 30%; in assay [6] (at 50.0 µM), 92.8% (active).

Turning to `CC(C)C[NH-].CC(C)C[NH-].[Cl][Pt+2]([Cl])([Cl])[Cl]`, the growth inhibition in assay [1] (setting [7]) is 72% (active); in assay [1] (setting [8]), 98% (active); in assay [1] (at 50.0 µM) it was 85.2% (active); in assay [2] (setting [7]), 46%; in assay [2] (setting [8]) it was 99% (active); in assay [2] (at 50.0 µM), 91.5% (active). The growth inhibition is 70% (active) in assay [3] (setting [7]); 99% (active) in assay [3] (setting [8]); 89.2% (active) in assay [3] (at 50.0 µM); 53% in assay [4] (setting [7]); 99% (active) in assay [4] (setting [8]); 83.5% (active) in assay [4] (at 50.0 µM). Also, the growth inhibition in assay [5] (setting [7]) is 70% (active); in assay [5] (setting [8]), 99% (active); in assay [5] (at 50.0 µM), 89.5% (active); in assay [6] (setting [7]) it was 66%; in assay [6] (setting [8]), 98% (active); in assay [6] (at 50.0 µM), 87.8% (active).

On to `CCCC(=O)c1ccc(OC)cc1`, for which the growth inhibition in assay [1] (setting [7]) was 0%; in assay [1] (setting [8]), 28%; in assay [1] (at 50.0 µM), 41.9%; in assay [2] (setting [7]), 1%; in assay [2] (setting [8]) it was 70% (active); in assay [2] (at 50.0 µM), -11.3%. Besides, the growth inhibition was 0% in assay [3] (setting [7]); 13% in assay [3] (setting [8]); 14.9% in assay [3] (at 50.0 µM); 1% in assay [4] (setting [7]); 10% in assay [4] (setting [8]); 17.6% in assay [4] (at 50.0 µM). In addition, the growth inhibition in assay [5] (setting [7]) was -6%; in assay [5] (setting [8]), 98% (active); in assay [5] (at 50.0 µM), 20.9%; in assay [6] (setting [7]), -1%; in assay [6] (setting [8]), 61%; in assay [6] (at 50.0 µM), 6.25%.

Turning to `c1cnc2c(Oc3nc(Oc4cccc5cccnc45)nc(Oc4cccc5cccnc45)n3)cccc2c1`, the growth inhibition in assay [1] (setting [7]) was 1%; in assay [1] (setting [8]) it was 91% (active); in assay [1] (at 50.0 µM), 94% (active); in assay [2] (setting [7]) it was 30%; in assay [2] (setting [8]), 90% (active); in assay [2] (at 50.0 µM), 89.9% (active). For the same molecule, the growth inhibition in assay [3] (setting [7]) is 18%; in assay [3] (setting [8]), 76% (active); in assay [3] (at 50.0 µM), 94.1% (active); in assay [4] (setting [7]) it was 5%; in assay [4] (setting [8]), 54%; in assay [4] (at 50.0 µM) it was 84.2% (active). In addition, the growth inhibition was -2% in assay [5] (setting [7]); 92% (active) in assay [5] (setting [8]); 94% (active) in assay [5] (at 50.0 µM); 30% in assay [6] (setting [7]); 94% (active) in assay [6] (setting [8]); 91.2% (active) in assay [6] (at 50.0 µM).

For the molecule `OC(Cc1ccc(Br)cc1)CN1CCC(c2ccccc2)CC1` (stereo not drawn), the growth inhibition in assay [1] (setting [7]) was 98% (active); in assay [1] (setting [8]), 98% (active); in assay [1] (at 50.0 µM), 83.9% (active); in assay [2] (setting [7]), 71% (active); in assay [2] (setting [8]) it was 71% (active); in assay [2] (at 50.0 µM), 74.5% (active). In addition, the growth inhibition in assay [3] (setting [7]) is 97% (active); in assay [3] (setting [8]) it was 97% (active); in assay [3] (at 50.0 µM) it was 82.8% (active); in assay [4] (setting [7]), 87% (active); in assay [4] (setting [8]) it was 87% (active); in assay [4] (at 50.0 µM), 78.9% (active). The growth inhibition in assay [5] (setting [7]) was 83% (active); in assay [5] (setting [8]) it was 83% (active); in assay [5] (at 50.0 µM) it was 87.8% (active); in assay [6] (setting [7]), 88% (active); in assay [6] (setting [8]), 88% (active); in assay [6] (at 50.0 µM), 79% (active).
